In PubChem BioAssay (NCATS):
Records with an inconclusive call do not appear. Where a call stands in place of a potency, no number is given. Active and inactive are the calls of the source. Calls follow the shape of the full dose curve.

Target: Atrial natriuretic peptide receptor 1 (Homo sapiens) (UniProt P16066)
Experiment: Natriuretic polypeptide receptor (hNpr1) antagonism - Pilot screen (AID 1347049)
Settings: hNpr1 cells, antagonist mode cGMP read-out; series mostly up to 57.5 µM
Method: In order to identify small molecular compounds that inhibit the hNpr1 receptor we developed a high-throughput assay to measure inhibition of the guanylate cyclase activity of the receptor. cGMP production was measured using a circular permutated Firefly luciferase (FLuc) enzyme functionally linked to the cGMP binding domain of human phosphodiesterase 5 (GloSensor technology pGS-40F, (Fan, F. et al. 2008). The cGMP-sensor was expressed in human embryonic kidney 293 (HEK-293) cells and FLuc activity was measured after stimulation with hNrp agonist peptide. hNrp agonists activates the receptor's associated guanylyl cyclase (GC) domain producing cGMP which then binds to the GloSensor resulting in FLuc activation, the enzymatic activity of which can be measured as bioluminescence with addition of luciferin substrate.
F. Fan, B. F. Binkowski, B. L. Butler, P. F. Stecha, M. K. Lewis, K. V. Wood, Novel genetically encoded biosensors using firefly luciferase. ACS Chem Biol 3, 346-351 (2008).
This assay was initially piloted by testing with a small diversity library of compounds with known pharmacological activity.
PROTOCOL TABLES (as described by Inglese J, Shamu CE and Guy RK. 2007)
SEQUENCE No. (e.g., 1, 2, 3, etc.); […] (e.g., Cells, Incubation, Reagent, etc.); VALUE and DESCRIPTION.
1. Cells. Seed 1500 HEK293 cGMP-sensor cells expressing hNpr1 per well in 4uL into Greiner 1536-well white/solid bottom high base, tissue culture-treated plates.
2. Incubation. Incubate plated cells at 37C in 5% CO2, 95% RH overnight.
3. Reagent. Add 1uL per well GloSensor reagent from Promega (2% final concentration) or CO2 independent media vehicle control to respective columns of Greiner 1536-well plates.
4. Incubation. Incubate plated cells at room temperature for 2 h, protect from light.
5. Compounds. Library compounds and A-71915 control added at 23 nL per well, transferred by Pin Tool.
6. Incubation. Incubate plated cells for 30 min. at room temperature, protect from light.
7. Detector. GloSensor baseline pre-read luminescence measured using CCD-based camera (Viewlux).
8. Compound. Add 1uL of hNppA peptide to 0.1 nM final concentration to stimulate hNpr1 or CO2 independent media as vehicle control.
9. Incubation. Incubate treated cells at room temperature for 20 min., protect from light.
10. Detector. GloSensor post-hNppA luminescence measured using CCD-based camera (Viewlux).
NOTES (numbers refer to Sequence numbers above)
1. HEK293 cells expressing hNpr1 and GIP/pGS-40F grown to 85-95% confluence (48-72 h) in T175 culture flasks (CO2 independent media supplemented with 10% FBS, 1% Pen/Strep antibiotics and 1 ug/mL puromycin). Trypsinize and harvest cells from T175 culture flasks and filter through 40 um cell strainer. Cells counted with Invitrogen Countess (30,000,000 - 50,000,000 cells/flask). Cells diluted to a final concentration of 375 cells/uL in CO2 independent media and a Millipore multidrop used to dispense 1500 cells per well (4uL/well) into 9 x 1536-well Greiner White/Solid bottom, high base tissue-culture treated (TC) plates and one Aurora 1536-well Black/Clear bottom, low base, TC plate (for visual inspection of cell health throughout the duration of the assay).
2. Cells incubated overnight at ambient temperature, 24 h. at 37C in 95% RH incubator protected from light, covered with metal lid with gas-exchange holes.
3. Prepare GloSensor Reagent (Promega): Reconstitute GloSensor luciferase substrate by adding 8.2mL Hepes buffer to 250mg substrate, mix well, protect from light and stored at -80C. Prepare a fresh 12% GloSensor solution in CO2 independent supplemented plating media (see above). Mix well and store at ambient temperature, protected from light. 1uL 12% GloSensor Luciferase Reagent added (2% final concentration) to respective columns of 9 x 1536-well Greiner plate with BioRaptr, 1uL CO2 independent plating media added to respective columns as vehicle control with BioRaptr.
4. […]
Potency is read from the fitted curve at half-maximal effect.

Atrial natriuretic peptide receptor 1 (Homo sapiens), sequence (P16066 whole entry, looked up): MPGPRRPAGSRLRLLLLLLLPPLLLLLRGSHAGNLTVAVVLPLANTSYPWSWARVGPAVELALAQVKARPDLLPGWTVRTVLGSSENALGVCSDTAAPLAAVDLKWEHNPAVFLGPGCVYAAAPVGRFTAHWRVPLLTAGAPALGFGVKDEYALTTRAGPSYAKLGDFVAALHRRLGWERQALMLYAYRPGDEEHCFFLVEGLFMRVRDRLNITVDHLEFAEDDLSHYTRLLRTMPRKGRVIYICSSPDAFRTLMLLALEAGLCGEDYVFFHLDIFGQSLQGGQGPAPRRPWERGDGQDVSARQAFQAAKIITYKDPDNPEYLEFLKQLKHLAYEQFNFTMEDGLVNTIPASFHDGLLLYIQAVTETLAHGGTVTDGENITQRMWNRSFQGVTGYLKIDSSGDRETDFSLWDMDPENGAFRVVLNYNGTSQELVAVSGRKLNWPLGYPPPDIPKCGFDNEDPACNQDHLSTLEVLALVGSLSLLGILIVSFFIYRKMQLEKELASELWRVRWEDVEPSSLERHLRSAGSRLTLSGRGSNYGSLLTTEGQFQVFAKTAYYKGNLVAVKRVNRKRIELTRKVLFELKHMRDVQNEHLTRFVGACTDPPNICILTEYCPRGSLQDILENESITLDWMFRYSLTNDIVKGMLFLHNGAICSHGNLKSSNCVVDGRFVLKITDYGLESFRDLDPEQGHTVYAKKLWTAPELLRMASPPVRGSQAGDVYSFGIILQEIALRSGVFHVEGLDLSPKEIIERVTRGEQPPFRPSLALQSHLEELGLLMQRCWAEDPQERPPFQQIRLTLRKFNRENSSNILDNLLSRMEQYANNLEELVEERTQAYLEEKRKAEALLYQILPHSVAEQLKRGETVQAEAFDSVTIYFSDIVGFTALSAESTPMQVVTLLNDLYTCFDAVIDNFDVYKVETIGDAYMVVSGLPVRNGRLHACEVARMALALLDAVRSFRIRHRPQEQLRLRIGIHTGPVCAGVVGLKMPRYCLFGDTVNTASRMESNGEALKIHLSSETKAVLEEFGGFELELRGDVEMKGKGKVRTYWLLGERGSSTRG

Structure (SMILES)	Potency
Cc1ccccc1CNc1ncnc2c1ncn2C1OC(CO)C(O)C1O (stereo not given)	inactive
O=C(/C=C/c1ccc(O)cc1)c1ccc(O)cc1O	30.1 µM (active)
CCCCCCCC/C=C\CCCCCCCC(=O)NCCO	inactive
CNC(=O)[C@H]1O[C@@H](n2cnc3c(NCc4cccc(I)c4)ncnc32)[C@H](O)[C@@H]1O	inactive
COc1cccc(OC)c1OCCNCC1COc2ccccc2O1 (stereo not given)	inactive
O=C(O)CNC(=O)C(CS)Cc1ccccc1 (stereo not given)	inactive
C[C@@H](NC(=O)/C(C#N)=C/c1ccc(O)c(O)c1)c1ccccc1	inactive
CCc1c(C(=O)NCCc2ccc(N3CCCCC3)cc2)[nH]c2ccc(Cl)cc12	inactive
OCC1O[C@H](O)C(Cl)C(O)C1O (stereo not given in full)	inactive
O=C(Nc1ccccc1)c1cc([N+](=O)[O-])ccc1Cl	inactive
C#CCN1C(C)=C(C(=O)OC)C(c2cccc([N+](=O)[O-])c2)C(C(=O)OCC)=C1C (stereo not given)	inactive
CCCCN1CCC(n2c(=O)[nH]c3ccccc32)CC1	inactive
NC[C@H]1O[C@@H](n2cnc3c(N)ncnc32)[C@H](O)[C@@H]1O	inactive
COC1=C(OC)C(=O)c2ccccc2C1=O	inactive
O=c1[nH]c2cc([N+](=O)[O-])c([N+](=O)[O-])cc2[nH]c1=O	inactive
COc1ccc(/C=C/C(=O)Nc2ccccc2C(=O)O)cc1OC	9.53 µM (active)
CC(=O)/C=C1\C(=O)N(C)c2ccccc21	16.9 µM (active)
COc1cc(SC)ccc1C(=O)N1CCC(Cc2ccccc2)CC1	inactive
CCC1C(=O)OCC1Cc1cncn1C (stereo not given)	inactive
O=C1/C(=C/c2ccsc2)CC/C1=C\c1cccs1	6.01 µM (active)

Structure (SMILES)	Potency
CC(=O)SCC[N+](C)(C)C	inactive
CC(N)C(=O)OC(C)(C)Cc1ccc(Cl)cc1 (stereo not given)	inactive
CN1[C@@H](CC(=O)c2ccccc2)CCC[C@H]1C[C@H](O)c1ccccc1	inactive
COC(=O)c1c(C)[nH]c(C)c1C(=O)c1ccccc1Cc1ccccc1	inactive
O=P(O)(O)C(Cl)(Cl)P(=O)(O)O	inactive
NCCNC(=O)c1ncsc1-c1cccc(F)c1	inactive
C=C[C@H]1CN2CC[C@@H]1C[C@@H]2[C@@H](O)c1ccnc2ccc(OC)cc12	inactive
NC(=O)C(=O)O	inactive
O=C1O/C(=C/Br)CCC1c1cccc2ccccc12 (stereo not given)	19 µM (active)
COc1cc2c(CCNC(C)=O)c[nH]c2cc1Cl	inactive
NCCCCC(=O)O	inactive
OCC1O[C@H]([S-])[C@H](O)[C@@H](O)[C@@H]1O.[Au+] (stereo not given in full)	inactive
CSc1nc(N)c2ncn([C@@H]3O[C@H](COP(=O)(O)OP(=O)(O)OP(=O)(O)O)[C@@H](O)[C@H]3O)c2n1	inactive
CC(C)(C)c1ccc(S(=O)(=O)/C=C/C#N)cc1	12 µM (active)
OC[C@H]1O[C@@H](n2cnc3c(NC4CCCCC4)ncnc32)[C@H](O)[C@@H]1O	inactive
NO	inactive
Cc1ccc(O)c(N=Nc2ccccc2)n1	16.9 µM (active)
CC(C)Cc1ccc([C@H](C)C(=O)O)cc1	inactive
CN1CCc2cc(O)c(O)cc2C(c2ccccc2)C1 (stereo not given)	inactive
O=C1NC(=O)/C(=C/c2ccc(-c3ccc(F)cc3O)o2)S1	inactive
